Potency data for 13 compounds are collected here from PubChem BioAssay (NCATS).

Each structure is given as a SMILES string. Results filed as inconclusive are left out. Calls of active or inactive are those of the source. The call rests on the fitted dose curve; in most records, active means well fitted curve in the direction sought with a large enough effect; inconclusive means small, poorly fitted or top-dose-only effect, or another doubt; inactive means no such curve, though single readings can be large; an effect the other way counts as inactive or inconclusive.

Test [1] in a line: Quantitative High-Throughput drug screen in 47 multiple myeloma cell lines against the NCATS MIPE library collection: ARD_JJKsccE7 cell viability assay (AID 1918929). Summed up:
(§1)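 Myeloma cells (500 per well) were exposed to MIPE 4.0 compounds by pin transfer and incubated 48 hours at 37C, 5% CO2. Viability was read as ATP by CellTiter-Glo luminescence, normalised to DMSO (100%) and media-only (0%) wells.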

Test [2] can be described thus: Quantitative High-Throughput drug screen in 47 multiple myeloma cell lines against the NCATS MIPE library collection: Karpas620_DSMZ cell viability assay (AID 1918959). Further: nearly all actives have a fitted effect of over 30% in size. The essentials: (§2)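 Relative luminescence from CellTiter-Glo served as the viability signal, referenced to DMSO-treated (100%) and cell-free medium (0%) controls. Treatment lasted 48 hours at 37C with 500 cells per well.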

The nature of test [3]: Quantitative High-Throughput drug screen in 47 multiple myeloma cell lines against the NCATS MIPE library collection: KMM1_JCRB cell viability assay (AID 1918960). Further: nearly all actives have a fitted effect of over 30% in size. Summed up: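 Viability screen: myeloma cells (500/well) incubated 48 h at 37 °C, humidified 5% CO2, with pinned library compounds; CellTiter-Glo added, luminescence read; DMSO wells set 100%, medium-only wells 0%.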

Test [4] in a line: Quantitative High-Throughput drug screen in 47 multiple myeloma cell lines against the NCATS MIPE library collection: KHM11_PLB cell viability assay (AID 1918962). Further: nearly all actives have a fitted effect of over 35% in size. The essentials:
as §2

The nature of test [5]: Quantitative High-Throughput drug screen in 47 multiple myeloma cell lines against the NCATS MIPE library collection: JIM3_ECACC cell viability assay (AID 1918963; further: nearly all actives have a fitted effect of over 35% in size). Summed up: as §2
Test [6] in a line: Quantitative High-Throughput drug screen in 47 multiple myeloma cell lines against the NCATS MIPE library collection: JIM1_ECACC cell viability assay (AID 1918964). Summed up:
as §1

Test [7] can be described thus: Quantitative High-Throughput drug screen in 47 multiple myeloma cell lines against the NCATS MIPE library collection: INA6_PLB cell viability assay (AID 1918965; further: nearly all actives have a fitted effect of over 55% in size). Summed up:
as §2

Test [8] in a line: Quantitative High-Throughput drug screen in 47 multiple myeloma cell lines against the NCATS MIPE library collection: JJN3_DSMZ cell viability assay (AID 1918966; further: nearly all actives have a fitted effect of over 50% in size). The essentials: as §1
Test [9] in a line: Quantitative High-Throughput drug screen in 47 multiple myeloma cell lines against the NCATS MIPE library collection: H1112_PLB cell viability assay (AID 1918967; further: nearly all actives have a fitted effect of over 30% in size). The essentials: as §1
Test [10] is described as follows: Quantitative High-Throughput drug screen in 47 multiple myeloma cell lines against the NCATS MIPE library collection: Karpas25_ECACC cell viability assay (AID 1918968; further: nearly all actives have a fitted effect of over 35% in size). Summed up:
as §1

Test [11] can be described thus: Quantitative High-Throughput drug screen in 47 multiple myeloma cell lines against the NCATS MIPE library collection: KMS27_JCRB cell viability assay (AID 1918970). Further: nearly all actives have a fitted effect of over 30% in size. The essentials:
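Luminescent ATP read-out (CellTiter-Glo, 5 min at room temperature) after 48 h compound exposure of 500 KMS27_JCRB cells per well; DMSO wells define full viability and media-only wells zero.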

Test [12] is described as follows: Quantitative High-Throughput drug screen in 47 multiple myeloma cell lines against the NCATS MIPE library collection: KMS12PE_JCRB cell viability assay (AID 1918972). Further: nearly all actives have a fitted effect of over 30% in size. The essentials: as §2
Test [13] can be described thus: Quantitative High-Throughput drug screen in 47 multiple myeloma cell lines against the NCATS MIPE library collection: KMS26_JCRB cell viability assay (AID 1918975). Further: nearly all actives have a fitted effect of over 45% in size. The essentials:
(§3)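 Steps: seed 500 cells per well; pin-transfer MIPE 4.0 library; incubate 48 h at 37C, 5% CO2, humidified; add CellTiter-Glo, 5 min room temperature; read luminescence.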

A short description of test [14]: Quantitative High-Throughput drug screen in 47 multiple myeloma cell lines against the NCATS MIPE library collection: NCIH929_DSMZ cell viability assay (AID 1918978). Further: nearly all actives have a fitted effect of over 35% in size. Summed up:
(§4)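 Readout: median RLU from CellTiter-Glo after 5 min at room temperature. Preceding step was 48 h drug treatment of 500 cells/well at 37 °C, 5% CO2, with DMSO-only and media-only control wells.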

Test [15] is described as follows: Quantitative High-Throughput drug screen in 47 multiple myeloma cell lines against the NCATS MIPE library collection: Karpas417_ECACC cell viability assay (AID 1918961). The following applies: Karpas417 myeloma viability, CellTiter-Glo ATP luminescence, 48 h; viability (% of DMSO): at 45.8 µM (top of the series). The essentials: as §2
For orientation: ATP-based viability assays read luminescence as a measure of living cells.

Test [16] in a line: Quantitative High-Throughput drug screen in 47 multiple myeloma cell lines against the NCATS MIPE library collection: KMS12BM_JCRB cell viability assay (AID 1918971). Further: nearly all actives have a fitted effect of over 35% in size. The essentials:
as §3

The nature of test [17]: Quantitative High-Throughput drug screen in 47 multiple myeloma cell lines against the NCATS MIPE library collection: KMS21BM_JCRB cell viability assay (AID 1918974). The following applies: ATP luminescence, 48 h; viability: at 45.8 µM (top of the series) unless noted. The essentials:
as §1

Test [18] in a line: Quantitative High-Throughput drug screen in 47 multiple myeloma cell lines against the NCATS MIPE library collection: MOLP8_DSMZ cell viability assay (AID 1918977). Further: nearly all actives have a fitted effect of over 45% in size. Summed up:
as §4

The nature of test [19]: Quantitative High-Throughput drug screen in 47 multiple myeloma cell lines against the NCATS MIPE library collection: KMS20_JCRB cell viability assay (AID 1918973). Further: nearly all actives have a fitted effect of over 45% in size. The essentials: as §1
A short description of test [20]: Quantitative High-Throughput drug screen in 47 multiple myeloma cell lines against the NCATS MIPE library collection: MMM1_PLB cell viability assay (AID 1918976). Further: nearly all actives have a fitted effect of over 35% in size. The essentials:
as §4
Potency means the concentration at half of the fitted maximal effect.

For the compound `NC[C@@H]1O[C@@H](O[C@H]2[C@@H](O)[C@H](O[C@@H]3[C@@H](O)[C@@H](N)C[C@H](N)[C@H]3O[C@H]3O[C@H](CN)[C@@H](O)[C@@H](O)[C@H]3N)O[C@H]2CO)[C@H](N)[C@@H](O)[C@@H]1O`, the Potency result in test [1], in test [2], in test [3], in test [4], in test [5] and in test [6] was “inactive” throughout. In addition, the Potency result in test [7], in test [8], in test [9], in [10], in test [11] and in test [12] was “inactive” each time. For the same compound, the Potency entry in [13] and in [14] was “inactive” throughout.
With `NC1CCC(Nc2nc(Nc3ccc(C(=O)N4CCCCC4)cc3)c3ncn(-c4cccc(F)c4)c3n2)CC1` (centres undefined), the Potency entry in test [1], in test [2], in test [3], in test [15], in [9] and in test [10] was “inactive” throughout. Besides, the Potency result in test [16], in [12], in [17], in [18] and in [14] was “inactive” in each case.
Take `CO[C@H]1C=CC=C(C)C(=O)NC2=CC(=O)C(NCCN(C)C)=C(C[C@@H](C)C[C@H](OC)[C@@H](O)[C@@H](C)C=C(C)[C@@H]1OC(N)=O)C2=O`: the Potency was 0.001 µM (active) in test [1]; 0.296 µM (active) in [2]; 0.0526 µM (active) in test [3]; 0.0372 µM (active) in test [4]; 0.0743 µM (active) in test [5]; 0.0209 µM (active) in test [6]. Besides, the Potency is 0.0235 µM (active) in test [7]; 3.32 µM (active) in test [9]; 0.059 µM (active) in test [10]; 0.0264 µM (active) in test [11]; 0.0469 µM (active) in test [16]; 0.0662 µM (active) in test [12]. Moreover, the Potency in test [19] is 0.001 µM (active); in [13] it was 0.0332 µM (active); in test [20] it was 1.66 µM (active); in test [14], 0.059 µM (active).
For `CC[C@]1(O)C[C@@H]2CN(CCc3c([nH]c4ccccc34)[C@@](C(=O)OC)(c3cc4c(cc3OC)N(C=O)[C@@H]3C45CCN4CC=C[C@](CC)([C@H]45)[C@@H](OC(C)=O)[C@]3(O)C(=O)OC)C2)C1` (some centres undefined), the Potency result in test [1], in test [2], in [3], in test [15], in test [6] and in [11] was “inactive” in each case. For the same compound, the Potency entry in test [12] was “inactive”. In addition, the Potency in test [8] was 20.9 µM (active); in test [13], 23.5 µM (active).
Take `Cc1ccc(C(C)(O)c2nc3ccccc3s2)c(C)c1` (centres undefined): the Potency entry in test [1], in test [2], in [3], in test [15], in test [7] and in test [9] was “inactive” in each case. The Potency entry in [10], in test [12], in [19], in test [13] and in test [14] was “inactive” throughout.
For `CC(C)C(C)C=CC(C)C1CCC2C3=CC=C4CC(O)CCC4(C)C3CCC21C` (centres undefined), the Potency entry in test [1], in test [3], in [15], in test [5], in test [9] and in [10] was “inactive” in each case. Moreover, the Potency entry in [16], in test [12], in test [18] and in test [14] was “inactive” in each case. Further, in test [2], the Potency is 18.7 µM (active).
As for `COc1cc(O)c2c(c1)C(=O)c1cc(C)cc(O)c1C2=O`, the Potency entry in test [1], in test [2], in test [3], in test [15], in test [4] and in test [5] was “inactive” in each case. The Potency entry in test [9], in test [11], in test [16], in [12], in test [19] and in test [13] was “inactive” in each case. The Potency result in [14] was “inactive”.
As for `O=c1c(O)c(-c2ccc(O)cc2)oc2cc(O)cc(O)c12`, the Potency is 13.2 µM (active) in test [1]; 18.7 µM (active) in test [2]; 16.6 µM (active) in test [3]; 16.6 µM (active) in test [15]; 16.6 µM (active) in test [7]; 20.9 µM (active) in test [9]. Further, the Potency in test [12] is 16.6 µM (active); in test [19], 14.8 µM (active); in test [17] it was 5.9 µM (active); in test [14], 9.35 µM (active).
As to `CC(C)C(=O)Oc1ccc(CO)cc1[C@H](CCN(C(C)C)C(C)C)c1ccccc1`, the Potency result in test [1], in [2], in test [3], in [15], in test [5] and in test [6] was “inactive” throughout. Also, the Potency result in test [9], in test [10], in test [11], in test [12] and in test [17] was “inactive” throughout.
Consider `CC(C)(C)C(=O)Oc1ccc2c(c1)nc(NC(=O)c1cccc([N+](=O)[O-])c1)n2CCCO`, for which the Potency result in [1], in [2], in test [3], in [15], in test [5] and in test [6] was “inactive” in each case. Moreover, the Potency entry in test [9], in test [10], in [11], in test [13] and in test [14] was “inactive” throughout.
As for `Cc1ccc(F)c(NC(=O)Nc2ccc(-c3cccc4[nH]nc(N)c34)cc2)c1`, the Potency in test [1] was 3.32 µM (active); in test [2], 20.9 µM (active); in test [3], 4.18 µM (active); in test [4], 8.33 µM (active); in [5], 7.43 µM (active); in [6] it was 1.87 µM (active). Besides, the Potency in [7] is 16.6 µM (active); in [8], 18.7 µM (active); in [9], 10.5 µM (active); in [11], 10.5 µM (active); in [16] it was 26.4 µM (active); in [12] it was 8.33 µM (active). For the same compound, the Potency is 23.5 µM (active) in test [13], 26.4 µM (active) in test [18] and 9.35 µM (active) in test [14].
For the compound `CCOC1OC(=O)C[C@H]1NC(=O)[C@@H]1CCCN1C(=O)[C@@H](NC(=O)c1ccc(N)c(Cl)c1)C(C)(C)C` (some centres undefined), the Potency in test [1] is 20.9 µM (active); in test [2], 4.69 µM (active); in [3], 29.6 µM (active); in [11] it was 5.26 µM (active); in [12] it was 11.8 µM (active). The Potency entry in test [15], in test [5], in test [7], in test [9], in test [16] and in [13] was “inactive” in each case. Moreover, the Potency entry in test [18] was “inactive”.
With `O=C(NCc1ccccc1)c1csc(Nc2ccncn2)n1`, the Potency in test [1] was 10.5 µM (active); in test [2] it was 6.62 µM (active); in test [3] it was 9.35 µM (active); in test [15], 10.5 µM (active); in test [4], 20.9 µM (active); in test [6] it was 6.62 µM (active). In addition, the Potency is 11.8 µM (active) in test [7]; 16.6 µM (active) in test [8]; 13.2 µM (active) in test [9]; 10.5 µM (active) in test [10]; 7.43 µM (active) in test [11]; 14.8 µM (active) in test [16]. Besides, the Potency in test [12] is 8.33 µM (active); in test [19], 14.8 µM (active); in test [18], 18.7 µM (active).
